# TbPYK inhibitor: inhibitors of Trypanosoma brucei pyruvate kinase. Q57TT1. TbPYK enzyme, Kinase-Glo Plus ATP luminescence, 45 min. Potency, µM (top dose mostly 76.8 µM), actives largely listed as inhibitors. 410,000 compounds, 0.12% hits. AID 624173; also: nearly all actives have a fitted effect of over 50% in size
#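 In this concentration-response screen, enzyme-free wells defined baseline while DMSO plates tracked drift. Each reaction combined TbPYK, substrate, compound and 130 uM ADP for 45 min at room temperature. Kinase-Glo Plus luminescence gave the signal.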
# Shiga toxin inh: Shiga toxin inhibition; Vero cells, Shiga toxin protein synthesis inhibition reporter; inhibition, % at 38.7 µM; 290,000 compounds, 9.2% hits; in the data active = inhibition mostly above about 28%, no sharp cut-off; inactive = mostly below about 43%
# FBPA Giardia inh: inhibitors of Giardia lamblia fructose-1,6-bisphosphate aldolase; Potency, µM (series often up to 59.6 µM), most hits filed as inhibitors; 290,000 compounds, 0.71% hits; purified Giardia FBPA; AID 2451; also: nearly all actives have a fitted effect of over 55% in size
#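 40 nM FBPA preincubated 10 min at RT with compound (up to 57.5 uM final), then substrate plus GAPDH/TPI/NAD/arsenate coupling and diaphorase/resazurin added. Fluorescence read after 20 min at RT, 525/598 nm.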
# Sm TGR inh: blocks Schistosoma mansoni thioredoxin glutathione reductase | Q962Y6 | purified TGR, DTNB reduction, TNB absorbance 405 nm | Potency, µM (series often up to 114 µM), most hits filed as inhibitors | 360,000 compounds, 3% hits | AID 485364; also: nearly all actives have a fitted effect of over 60% in size
#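 TGR 20 nM + NADPH 100 uM (dispensed conc.), cpd preinc 15 min RT; start with NADPH (500 uM addition) then DTNB (15 mM addition). Kinetic TNB absorbance, 405 nm filter. Four-parameter Hill fit across titration.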
# Cycloheximide cs: affects cycloheximide protein synthesis inhibition readout, counter-screen | cell reporter, cycloheximide protein synthesis inhibition counterscreen | max response, % | 300,000 compounds, 12% hits | AID 2314; in the data active = max response mostly above about 13%, no sharp cut-off; inactive = mostly below about 14%; also: read at 38.3 µM for the half of the compounds with a filed dose
# LmPK inh: blocks Leishmania mexicana pyruvate kinase activity; Q27686; purified LmPK, Kinase-Glo ATP luminescence, 1 h; Potency, µM (top dose mostly 57.5 µM), usual class: inhibitors; 290,000 compounds, 0.37% hits
# Target sequence (Q27686 whole entry, looked up): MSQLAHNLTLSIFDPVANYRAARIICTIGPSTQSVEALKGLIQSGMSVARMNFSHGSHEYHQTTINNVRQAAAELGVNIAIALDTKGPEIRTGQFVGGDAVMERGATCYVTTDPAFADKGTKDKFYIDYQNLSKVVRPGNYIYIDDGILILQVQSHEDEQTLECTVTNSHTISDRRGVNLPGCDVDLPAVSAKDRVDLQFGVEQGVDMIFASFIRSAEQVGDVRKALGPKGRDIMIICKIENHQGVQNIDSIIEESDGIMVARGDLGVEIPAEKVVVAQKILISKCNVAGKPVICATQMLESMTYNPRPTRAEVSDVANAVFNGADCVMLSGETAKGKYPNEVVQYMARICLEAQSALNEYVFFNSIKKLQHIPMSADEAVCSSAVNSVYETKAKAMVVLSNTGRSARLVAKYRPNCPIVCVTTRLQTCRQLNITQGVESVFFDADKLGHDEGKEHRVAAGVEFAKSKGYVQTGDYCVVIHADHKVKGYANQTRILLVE
#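 In 50 mM imidazole pH 7.2 with 7 mM MgCl2, LmPK (0.1 nM) turned over PEP (0.5 mM) and ADP (0.1 mM) for 1 h at room temperature. Luciferase read-out of ATP.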
# A number is an active result; 0 = inactive; ? = inconclusive; - = no result given; [ ] = remark or other dose. Shown is part of a subset that was picked to be rich in hits. Unless noted, calls follow the shape of the dose curve; as a rule, active = well fitted curve in the direction sought with a large enough effect; inconclusive = small, poorly fitted or top-dose-only effect, or another doubt; inactive = no such curve, though single readings can be large; an effect the other way counts as inactive or inconclusive.
SMILES,TbPYK inhibitor,Shiga toxin inh,FBPA Giardia inh,Sm TGR inh,Cycloheximide cs,LmPK inh
Cc1sc2ncn(CC(=O)N(C)c3ccc(C(C)C)cc3)c(=O)c2c1S(=O)(=O)N1CCC(C)CC1,0,-,-,0,-,-
CCn1c(=NC(=O)c2ccc(S(=O)(=O)N(C)C)cc2)sc2cccc(OC)c21,0,0,0,0,0,0
O=C(NC1CCCC1)c1cc(-c2ccc(Cl)cc2Cl)on1,0,105,-,0,44,0
CC(C)/C=C1\CCc2c([nH]c3ccccc23)C1=O,0,45.1,0,0,31.8,0
CCOC(=O)c1sc2nc(C)cc(C)c2c1NC(=O)c1ccco1,0,0,0,0,0,0
Cc1ccc(S(=O)(=O)N2CCCCC2)cc1,0,0,0,0,0,0
COc1cc(/C=N/NC(=O)CNC(=O)/C=C/c2ccco2)cc(OC)c1OC,0,0,0,50.1µM,0,0
Cc1cccc(C(=O)Nc2ccc(C(=O)OCc3cc(=O)n4nc(CC(C)C)sc4n3)cc2)c1,0,-,-,0,-,-
COc1ccc(C2=NOC(C(=O)NCc3cccs3)C2)cc1 (centres undefined),0,0,0,0,18.0,0
Cc1cccc(S(=O)(=O)c2cn(C)c3cc(N4CCN(c5ccccc5)CC4)c(F)cc3c2=O)c1,0,-,-,0,-,-
O=C(O)/C=C/C(=O)Nc1ccc(OC(F)F)cc1,0,0,0,0,0,0
C=CC1=C2C=C(C3CC3)N(C3CCCC3)C=C2C(=O)C(C)(OC(=O)c2ccco2)C1=O (centres undefined),-,-,?,-,-,0[11.5 µM]
CC(C)C(=O)Nc1ccc(N2CCCC2)c(Cl)c1,0,0,0,0,44,0
CCOC(=O)C1CCCN(C(=O)CN2C(=O)/C(=C/c3ccc(OC)cc3)Oc3ccccc32)C1 (centres undefined),0,29,0,0,0,0
CCOc1ccc2nc(SCC(=O)c3ccccc3)sc2c1,0,91,0,0,43,0
COc1ccc(S(=O)(=O)N(CC(=O)Nc2cccc(C)c2)c2ccc(C)cc2)cc1OC,0,-,-,0,-,-
O=C(O)c1cc(N(Cc2ccccc2O)Cc2cc(O)ccc2O)ccc1O,-,0,0,-,0,-
Cc1cc(C)cc(N2C(=O)CC(Sc3nnnn3-c3ccccc3)C2=O)c1 (centres undefined),0,0,-,5µM,0,0
NC(=O)c1nnn(-c2ccccc2)c1N,0,0,0,0,0,0
O=C(c1csnn1)N1CCC2(CC1)CCN(c1ccncc1)CC2,0,-,0,-,-,-
O=C(Cc1cccs1)N/N=C\c1ccc(O)cc1,0,51,0,0,32,0
O=C(NNC1CC(=O)N(c2ccc(Br)cc2)C1=O)c1cccs1 (centres undefined),0,34.7,0,?,0,0
CCCS(=O)(=O)NCCc1cc2cc(C)c(C)cc2[nH]c1=O,0,0,0,0,0,0
COc1cccc2cc(-c3ccccc3)c(=O)oc12,0,103.9,0,0,47.8,?
C/C(=N\NC(=O)c1cccs1)c1ccc(C(=O)O)s1,0,82.5,0,0,64.0,0
SMILES,TbPYK inhibitor,Shiga toxin inh,FBPA Giardia inh,Sm TGR inh,Cycloheximide cs,LmPK inh
COc1ccc(-c2nnc(SCC(=O)c3ccc([N+](=O)[O-])cc3)o2)cc1OC,0,-,-,0,-,-
COc1ccccc1CNC(=O)C1CCN(C2=NS(=O)(=O)C(c3ccc(C)c(C)c3)=C2C)CC1,0,-,-,0,-,-
COc1ccc(/C=N\n2nnc3ccccc32)cc1,0,0,0,0,27.8,0
Cc1cc(/C=C(/C#N)c2cccc(F)c2)c(C)n1-c1cccnc1,0,59,0,0,45,0
O=C(CN(C(=O)c1csnn1)c1ccc(F)c(Cl)c1)NC1CCCCC1,0,0,-,0,30,0
Cc1ccc(S(=O)(=O)Nc2ccc(NC(=O)/C=C/C(=O)O)cc2)cc1,0,0,0,50.1µM,0,0
Clc1cc(CSc2ccccc2)nc(-c2ccccc2)n1,0,0,0,0,22,0
COCCN1C(=O)NC(=O)/C(=C\c2ccc(Br)cc2)C1=O,?,0,0,?,0,0
CCOC(=O)/C(C#N)=C\c1ccc(CC)s1,0,101.9,0,0,79.6,0
CCc1ccc(OCc2ccc(C(=O)O)o2)cc1,0,101,0,35µM,64,0
